# Laboratory results as given in PubChem BioAssay (NCI).
# This is part of a sample that, as a whole, favours compounds with a hit. Of some 83,000 tested, about 20% had one in any assay.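 The endpoint reported here, percent growth, reads 100 for growth as untreated, 0 for no net growth and -100 for all cells dead.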 A number with no mark means an inactive call. Activity calls are given as the source filed them. Rule for the calls: active = growth percent below 10; inactive = the rest.
# Tested on: UACC-62 melanoma
# Experiment: NCI-60 one-dose screen, 48 h (100 = growth as untreated, 0 = no growth, -100 = all killed)
# Details: 10 µM unless noted
row,SMILES,growth
1,COc1ccc(C=Nc2c(C(=O)Nc3cccc(Cl)c3C)sc3nc(C)c(C(=O)/C=C/c4ccc(OC)cc4)cc23)cc1,7.41% (active)
2,CCOC(=O)CNC1=C(Cl)C(=O)N(Cc2ccc(Cl)cc2)C1=O,104%
3,COc1ccc(/C=C(\C(=O)NCc2cccnc2)S(=O)(=O)c2ccccc2)cc1OC,34.9%
4,COc1cc2c(c(OC)c1OC)CCC(c1cccc(C(=O)Nc3ccc(Br)cc3)c1)O2 (stereo not given),53%
5,Nc1cc(-c2ccc(Cl)cc2)nn1-c1nnc(/C=C/c2ccco2)c(=O)[nH]1,52.5%
6,N#C/C(=C\c1ccc(-c2cccc(Cl)c2)o1)C(=O)Nc1ncc(Cc2ccc(Cl)cc2)s1,43%
7,CCOC(=O)c1c(C)nc2c(c1N)C(=O)C(=O)N2Cc1ccc(OC)cc1,53.3%
8,c1csc(-c2cn3nc(-c4c[nH]c5ccccc45)sc3n2)c1,32.5%
9,FC(F)(F)c1[nH]ncc1-c1nc2ccc3[nH]ncc3c2c2c1CCCC2,9.03% (active)
10,COc1cc(-c2nccc3[nH]c(-c4cccc5[nH]ccc45)nc23)cc(OC)c1OC,51.4%
11,COc1ccc2[nH]cc(-c3nonc3-c3c[nH]c4ccc(Br)cc34)c2c1,56%
12,CC(=O)c1c(Nc2cccc(F)c2)[nH]c2c(Cl)cc(Cl)c(Cl)c2c1=O,-18.7% (active)
13,CCOC(=O)NC(=S)n1oc(=O)c2ccccc21,93.3%
14,O=S(Nc1ccccc1)c1ccc(Cl)cc1 (stereo not given),90.4%
15,Nc1c(Br)cc2c(c1Br)Cc1cc([N+](=O)[O-])ccc1-2,89.1%
